# Test results taken from PubChem BioAssay (EPA / NIEHS).
# Values joined by “and” are separate entries in the source; they are usually repeats but may differ in a detail not shown here. Equal entries are not always repeated. Inconclusive results are not listed. Active and inactive are the calls of the source. How the source made its calls: active means hit-call score of the fitted dose curve at least 0.9, where 1 is the maximum; inconclusive means response in the unintended direction; inactive means score below 0.9.
# Key:
# [1] = biological target: Estrogen receptor (Homo sapiens) (UniProt P03372); assay: NVS_NR_hER: NovaScreen (NVS) Nuclear Receptor Binding Assay for human Estrogen Receptor (ER) (AID 2283348)
# Method in brief: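 Cell-free MCF7-derived ER preparation, specific radioligand displaced by test compound, read by scintillation counting 18 h post-dosing. Duplicate single-point 25 uM screen, then concentration-response confirmation; DMSO baseline.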
# [2] = biological target: Estrogen receptor (Homo sapiens) (UniProt P03372); assay: OT_ER_ERaERa_1440: Odyssey Thera (OT) 24-hour HEK293T Protein-Complementation Assay for Estrogen Receptor-alpha/-alpha Homodimer (AID 2283349);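 further: hits raise fluorescence above DMSO for agonists and antagonists alike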
# Method in brief: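 HEK293T, stable ERα LBD (aa 310-547) homodimer PCA; 24 h compound exposure; mean fluorescence intensity (nuclear for agonists, nuclear plus cytoplasmic for antagonists) vs vehicle; positive fitting direction, DMSO baseline.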
# [3] = biological target: Estrogen receptor (Homo sapiens) (UniProt P03372); assay: OT_ER_ERaERa_0480: Odyssey Thera (OT) 8-hour HEK293T Protein-Complementation Assay for Estrogen Receptor-alpha/-alpha Homodimer (AID 2283351);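 further: rise in fluorescence from reassembled reporter fragments on ERα LBD homodimer in nucleus or whole cell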
# Method in brief: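 Measures ERα LBD (aa 310-547) homodimer complementation in stably transfected HEK293T at 8 h post-dose, with fluorescence intensity quantified on a laser scanning cytometer relative to DMSO controls.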
# [4] = biological target: Estrogen receptor (Homo sapiens) + Estrogen receptor beta (Homo sapiens) (UniProt P03372+Q92731); assay: OT_ER_ERaERb_0480: Odyssey Thera (OT) 8-hour HEK293T Protein-Complementation Assay for Estrogen Receptor-alpha/-beta Heterodimer (AID 2283352)
# Method in brief: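 Human HEK293T cells were treated for 8 hours and receptor heterodimerisation was detected through reconstitution of a fluorescent reporter split between ER-alpha and ER-beta ligand-binding domains. Activity was analysed as gain of signal against DMSO.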
# [5] = biological target: bovine Estrogen Receptor (ER), ESR1 (gene 407238) (UniProt P49884); assay: NVS_NR_bER: NovaScreen (NVS) Nuclear Receptor Binding Assay for bovine Estrogen Receptor (ER) (AID 2283345);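 further: actives lower the bound radioligand count which means they displace the ER ligand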
# Method in brief: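 Scintillation counting of displaced radioligand gave the readout; bovine uterine membrane extract supplied the receptor. Measured 18 h post-dose, normalized to DMSO baseline. Single 25 uM duplicate screen preceded concentration-response follow-up.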
# [6] = biological target: D(1A) dopamine receptor (Homo sapiens) (UniProt P21728); assay: NVS_GPCR_hDRD1: NovaScreen (NVS) G Protein-Coupled Receptor Assay for human Dopamine Receptor D1 (DRD1) (AID 2283269)
# Method in brief: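 HEK293-derived receptor preparation; radioligand competitive displacement; 1 h; filtration + scintillation counting. DMSO = negative control/baseline. Primary: 25 uM, duplicate; secondary: concentration–response for actives.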
# [7] = biological target: human Thromboxane A2 Receptor (TXA2), TBXA2R (gene 6915) (UniProt P21731); assay: NVS_GPCR_hTXA2: NovaScreen (NVS) G Protein-Coupled Receptor Assay for human Thromboxane A2 Receptor (TXA2) (AID 2283282);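 further: actives reduce bound radioligand signal relative to DMSO baseline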
# Method in brief: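 Screening ran at 25 uM in duplicate, with concentration series for confirmed actives. Each test measures radioligand binding to human platelet protein after 1 h, cell-free, using filter-based scintillation detection of signal loss relative to DMSO.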
# [8] = biological target: Sodium channel protein type 1 subunit alpha (Rattus norvegicus) (UniProt P04774); assay: NVS_IC_rNaCh_site2: NovaScreen (NVS) Ion Channel Assay for rat Sodium Channel, Site 2 (NaCh) (AID 2283322);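 further: hit means loss of radioligand binding signal relative to DMSO so AC50 marks displacement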
# Method in brief: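 Initial duplicate single-point testing at 25 uM, followed by concentration-response runs for actives. Binding of radioligand to rat forebrain membranes quantified after 1 h via filter-based radiodetection.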
# [9] = biological target: rat Peripheral-type Benzodiazepine Receptor (PBR), Tspo (gene 24230) (UniProt P16257); assay: NVS_MP_rPBR: NovaScreen (NVS) Membrane Protein Assay for rat Peripheral-type Benzodiazepine Receptor (PBR) (AID 2283335)
# Method in brief: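 Single-concentration duplicate screening at 25 uM preceded concentration-series retesting of actives. Binding of a specific radioligand to rat kidney membrane PBR was read by filtration radiodetection after 1 h, with plate-wise positive and negative controls.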
# [10] = biological target: chimpanzee Androgen Receptor (AR), AR (gene 747460) (UniProt O97775); assay: NVS_NR_cAR: NovaScreen (NVS) Nuclear Receptor Binding Assay for chimpanzee Androgen Receptor (AR) (AID 2283346);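 further: radioligand displacement from AR measured by scintillation counting in a cell-free assay; a loss of bound radioligand signal versus DMSO counts as binding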
# Method in brief: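 Cell-free competition binding with insect-cell (Sf9/Sf21) extracted chimpanzee AR; scintillation signal from lysate at 72 h. Screened in duplicate at 25 uM, then concentration-response for actives; fitting relative to DMSO.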
# [11] = biological target: human Peripheral-type Benzodiazepine Receptor (PBR), TSPO (gene 706) (UniProt P30536); assay: NVS_MP_hPBR: NovaScreen (NVS) Membrane Protein Assay for human Peripheral-type Benzodiazepine Receptor (PBR) (AID 2283331);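 further: hits reduce radioligand binding relative to DMSO baseline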
# Method in brief: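 Cell-free binding to human colonic membrane preparations measured by filter-based scintillation counting after 1 h. Compounds first run at 25 uM in duplicate, then concentration series for actives; signal loss against DMSO baseline.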
# [12] = biological target: human Adenosine A2a Receptor (AdoRA2a), ADORA2A (gene 135) (UniProt P29274); assay: NVS_GPCR_hAdoRA2a: NovaScreen (NVS) G Protein-Coupled Receptor Assay for human Adenosine A2a Receptor (AdoRA2a) (AID 2283256)
# Method in brief: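 HEK293-derived receptor preparation, radioligand displacement, 1.5 h, filtration + scintillation read. Loss of bound signal scored vs DMSO. Single-point 25 uM in duplicate first, then concentration-response for actives.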
# [13] = biological target: Muscarinic acetylcholine receptor M2 (Homo sapiens) (UniProt P08172); assay: NVS_GPCR_hM2: NovaScreen (NVS) G Protein-Coupled Receptor Assay for human Muscarinic, M2 Receptor (AID 2283273)
# Method in brief: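 CHO-expressed human M2 receptor preparation, competitive displacement of a radioligand read by filter-based scintillation counting after 1 h. Single 25 uM duplicate screen, then concentration-response follow-up of actives; DMSO baseline.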
# [14] = biological target: human Neurokinin, NK2 Receptor, TACR2 (gene 6865) (UniProt P21452); assay: NVS_GPCR_hNK2: NovaScreen (NVS) G Protein-Coupled Receptor Assay for human Neurokinin, NK2 Receptor (AID 2283278);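 further: actives reduce bound radioligand signal relative to DMSO baseline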
# Method in brief: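 Filter-based scintillation counting measured radioligand bound to receptor extracted from CHO cells, 4 hours after compound addition. Chemicals screened first at 25 uM in duplicate, with actives retested in concentration series relative to DMSO.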
# [15] = biological target: human Opioid Receptor Mu (Opiate Mu), OPRM1 (gene 4988) (UniProt P35372); assay: NVS_GPCR_hOpiate_mu: NovaScreen (NVS) G Protein-Coupled Receptor Assay for human Opioid Receptor Mu (Opiate Mu) (AID 2283290);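 further: hits lower bound tracer signal versus DMSO meaning displacement of the ligand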
# Method in brief: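 CHO-derived receptor protein, cell-free; radioligand displacement, filtration + scintillation counting, read at 2.5 h. DMSO = negative control/baseline. Primary: 25 uM single conc, duplicate; secondary: concentration series.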
# [16] = biological target: rat Adrenergic Receptor, Alpha 2 (Adra2), Non-selective Binding, Adra2a (gene 25083) (UniProt P22909); assay: NVS_GPCR_rAdra2_NonSelective: NovaScreen (NVS) G Protein-Coupled Receptor Assay for rat Adrenergic Receptor, Alpha 2 (Adra2), Non-selective Binding (AID 2283299)
# Method in brief: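 Filter-based scintillation counting of radioligand binding to rat cortical membrane receptors, measured 1.25 hours post-dosing; loss of signal versus DMSO indicates displacement. Initial single-concentration duplicate at 25 uM, then concentration series.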
# [17] = biological target: human Adenosine A1 Receptor (AdoRA1), ADORA1 (gene 134) (UniProt P30542); assay: NVS_GPCR_hAdoRA1: NovaScreen (NVS) G Protein-Coupled Receptor Assay for human Adenosine A1 Receptor (AdoRA1) (AID 2283254)
# Method in brief: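 Hum. cortical membranes + radioligand, cmpd 1 h; filtration, scintillation count. Readout = decrease vs DMSO. Primary 25 uM dup; hits → conc. series.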
# [18] = biological target: rat Thyrotropin Releasing Hormone Receptor (TRH), Trhr (gene 25570) (UniProt Q01717); assay: NVS_GPCR_rTRH: NovaScreen (NVS) G Protein-Coupled Receptor Assay for rat Thyrotropin Releasing Hormone Receptor (TRH) (AID 2283329);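 further: hit means lower bound tracer signal versus DMSO baseline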
# Method in brief: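 Rat forebrain membrane prep, radioligand displacement, filter scintillation readout at 4 h. Single conc 25 uM, duplicate; actives retested as concentration series. DMSO = negative control/baseline.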
# bovine Estrogen Receptor (ER), ESR1 (gene 407238), sequence (P49884 whole entry, looked up): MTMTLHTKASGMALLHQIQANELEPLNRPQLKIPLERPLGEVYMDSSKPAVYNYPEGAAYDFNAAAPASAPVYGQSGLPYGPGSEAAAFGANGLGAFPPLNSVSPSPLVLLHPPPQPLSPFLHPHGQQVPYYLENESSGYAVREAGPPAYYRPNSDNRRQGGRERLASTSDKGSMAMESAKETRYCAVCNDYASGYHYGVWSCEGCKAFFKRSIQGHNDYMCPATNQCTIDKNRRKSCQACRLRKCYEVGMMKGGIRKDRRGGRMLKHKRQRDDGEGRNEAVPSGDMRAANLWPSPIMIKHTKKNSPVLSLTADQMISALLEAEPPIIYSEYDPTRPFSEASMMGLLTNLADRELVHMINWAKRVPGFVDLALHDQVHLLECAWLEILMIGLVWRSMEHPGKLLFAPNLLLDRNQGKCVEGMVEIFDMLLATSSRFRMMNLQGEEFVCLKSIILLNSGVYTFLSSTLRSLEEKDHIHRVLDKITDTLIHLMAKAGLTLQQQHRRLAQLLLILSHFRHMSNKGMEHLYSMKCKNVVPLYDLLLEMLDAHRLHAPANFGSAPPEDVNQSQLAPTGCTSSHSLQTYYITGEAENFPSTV
# human Thromboxane A2 Receptor (TXA2), TBXA2R (gene 6915), sequence (P21731 whole entry, looked up): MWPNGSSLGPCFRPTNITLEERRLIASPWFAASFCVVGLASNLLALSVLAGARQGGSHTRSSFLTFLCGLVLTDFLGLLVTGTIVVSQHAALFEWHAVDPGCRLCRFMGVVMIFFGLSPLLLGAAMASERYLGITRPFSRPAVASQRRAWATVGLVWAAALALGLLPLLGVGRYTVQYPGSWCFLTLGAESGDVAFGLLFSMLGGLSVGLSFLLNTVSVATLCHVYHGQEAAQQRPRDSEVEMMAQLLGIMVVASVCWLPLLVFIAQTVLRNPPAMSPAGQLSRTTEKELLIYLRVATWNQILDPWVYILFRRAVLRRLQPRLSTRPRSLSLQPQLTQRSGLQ
# D(1A) dopamine receptor (Homo sapiens), sequence (P21728 whole entry, looked up): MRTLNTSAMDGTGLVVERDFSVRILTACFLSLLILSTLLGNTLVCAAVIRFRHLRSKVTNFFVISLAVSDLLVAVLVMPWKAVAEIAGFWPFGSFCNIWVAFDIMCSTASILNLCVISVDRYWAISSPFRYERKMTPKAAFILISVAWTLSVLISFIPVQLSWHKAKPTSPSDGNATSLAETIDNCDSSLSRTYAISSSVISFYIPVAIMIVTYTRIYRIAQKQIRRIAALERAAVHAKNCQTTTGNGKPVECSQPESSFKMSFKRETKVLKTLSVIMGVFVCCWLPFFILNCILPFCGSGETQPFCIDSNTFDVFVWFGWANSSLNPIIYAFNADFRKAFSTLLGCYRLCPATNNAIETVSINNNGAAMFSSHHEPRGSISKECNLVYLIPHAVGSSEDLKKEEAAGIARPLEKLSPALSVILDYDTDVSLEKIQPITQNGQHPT
# chimpanzee Androgen Receptor (AR), AR (gene 747460), sequence (O97775 whole entry, looked up): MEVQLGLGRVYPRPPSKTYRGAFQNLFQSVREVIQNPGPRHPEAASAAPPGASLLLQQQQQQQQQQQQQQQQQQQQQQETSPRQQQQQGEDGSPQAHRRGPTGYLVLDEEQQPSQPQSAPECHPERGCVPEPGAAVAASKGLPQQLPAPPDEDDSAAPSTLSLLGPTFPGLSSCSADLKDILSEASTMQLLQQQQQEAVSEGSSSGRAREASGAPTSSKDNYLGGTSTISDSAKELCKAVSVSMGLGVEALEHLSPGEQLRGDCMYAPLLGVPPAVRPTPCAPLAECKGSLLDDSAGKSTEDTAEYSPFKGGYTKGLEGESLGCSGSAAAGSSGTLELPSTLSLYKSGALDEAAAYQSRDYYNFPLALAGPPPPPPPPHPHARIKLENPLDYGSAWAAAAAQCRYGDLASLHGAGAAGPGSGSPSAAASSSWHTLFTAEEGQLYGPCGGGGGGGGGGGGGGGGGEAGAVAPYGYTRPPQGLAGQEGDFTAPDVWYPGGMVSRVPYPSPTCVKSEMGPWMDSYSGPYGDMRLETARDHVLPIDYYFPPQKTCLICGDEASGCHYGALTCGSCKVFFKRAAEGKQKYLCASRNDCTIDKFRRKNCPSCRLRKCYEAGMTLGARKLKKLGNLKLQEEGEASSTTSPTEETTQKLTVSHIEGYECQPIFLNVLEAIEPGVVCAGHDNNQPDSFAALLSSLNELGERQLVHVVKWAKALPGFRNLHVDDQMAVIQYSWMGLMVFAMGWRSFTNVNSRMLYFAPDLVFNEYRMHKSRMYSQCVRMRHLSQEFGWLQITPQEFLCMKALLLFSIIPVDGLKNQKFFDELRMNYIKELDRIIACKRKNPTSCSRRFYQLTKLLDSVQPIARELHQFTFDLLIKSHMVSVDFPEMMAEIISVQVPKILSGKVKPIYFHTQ
# Estrogen receptor (Homo sapiens) + Estrogen receptor beta (Homo sapiens), sequence (P03372 whole entry, looked up, the tested form may be a part): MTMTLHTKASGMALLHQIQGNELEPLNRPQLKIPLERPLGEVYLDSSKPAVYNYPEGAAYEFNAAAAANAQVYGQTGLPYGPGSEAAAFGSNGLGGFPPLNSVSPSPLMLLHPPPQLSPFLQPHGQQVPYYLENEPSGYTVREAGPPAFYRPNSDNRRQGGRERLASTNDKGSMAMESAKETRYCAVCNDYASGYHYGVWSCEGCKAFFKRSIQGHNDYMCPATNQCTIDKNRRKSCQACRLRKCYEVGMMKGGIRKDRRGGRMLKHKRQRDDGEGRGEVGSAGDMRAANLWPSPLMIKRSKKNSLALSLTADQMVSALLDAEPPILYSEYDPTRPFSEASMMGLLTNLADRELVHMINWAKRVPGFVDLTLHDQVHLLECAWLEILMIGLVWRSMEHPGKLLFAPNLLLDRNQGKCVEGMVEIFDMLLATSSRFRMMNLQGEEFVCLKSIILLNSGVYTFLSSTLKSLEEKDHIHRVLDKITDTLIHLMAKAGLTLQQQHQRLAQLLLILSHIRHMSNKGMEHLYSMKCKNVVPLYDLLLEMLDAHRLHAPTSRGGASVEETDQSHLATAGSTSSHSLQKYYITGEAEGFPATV
# Estrogen receptor (Homo sapiens) + Estrogen receptor beta (Homo sapiens), sequence (Q92731 whole entry, looked up, the tested form may be a part): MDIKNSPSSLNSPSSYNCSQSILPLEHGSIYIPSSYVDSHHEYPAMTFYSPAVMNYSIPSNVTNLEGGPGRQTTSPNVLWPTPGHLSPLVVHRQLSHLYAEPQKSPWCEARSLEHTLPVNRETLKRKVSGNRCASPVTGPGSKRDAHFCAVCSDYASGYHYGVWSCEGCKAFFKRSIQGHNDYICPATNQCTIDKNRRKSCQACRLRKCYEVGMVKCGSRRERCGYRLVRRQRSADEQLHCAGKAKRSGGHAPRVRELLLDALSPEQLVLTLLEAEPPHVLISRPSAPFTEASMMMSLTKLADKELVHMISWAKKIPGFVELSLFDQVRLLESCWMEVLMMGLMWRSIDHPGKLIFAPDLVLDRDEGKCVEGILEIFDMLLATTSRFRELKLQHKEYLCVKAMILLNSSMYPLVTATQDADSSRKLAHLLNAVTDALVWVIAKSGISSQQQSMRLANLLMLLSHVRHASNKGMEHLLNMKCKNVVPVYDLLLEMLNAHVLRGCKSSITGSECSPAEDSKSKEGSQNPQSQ
# Estrogen receptor (Homo sapiens), sequence (P03372 whole entry, looked up, the tested form may be a part): as the sequence (P03372 whole entry, looked up, the tested form may be a part) above
# rat Peripheral-type Benzodiazepine Receptor (PBR), Tspo (gene 24230), sequence (P16257 whole entry, looked up): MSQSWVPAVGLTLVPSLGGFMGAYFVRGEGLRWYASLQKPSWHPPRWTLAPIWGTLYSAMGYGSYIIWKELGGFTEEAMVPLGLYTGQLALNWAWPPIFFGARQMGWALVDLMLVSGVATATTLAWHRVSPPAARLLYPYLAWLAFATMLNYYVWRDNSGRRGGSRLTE
# human Peripheral-type Benzodiazepine Receptor (PBR), TSPO (gene 706), sequence (P30536 whole entry, looked up): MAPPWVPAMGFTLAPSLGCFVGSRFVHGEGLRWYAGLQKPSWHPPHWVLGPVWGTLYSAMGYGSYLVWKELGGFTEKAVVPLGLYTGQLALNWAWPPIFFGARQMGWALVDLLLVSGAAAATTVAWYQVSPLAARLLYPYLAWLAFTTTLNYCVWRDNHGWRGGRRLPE
# Muscarinic acetylcholine receptor M2 (Homo sapiens), sequence (P08172 whole entry, looked up): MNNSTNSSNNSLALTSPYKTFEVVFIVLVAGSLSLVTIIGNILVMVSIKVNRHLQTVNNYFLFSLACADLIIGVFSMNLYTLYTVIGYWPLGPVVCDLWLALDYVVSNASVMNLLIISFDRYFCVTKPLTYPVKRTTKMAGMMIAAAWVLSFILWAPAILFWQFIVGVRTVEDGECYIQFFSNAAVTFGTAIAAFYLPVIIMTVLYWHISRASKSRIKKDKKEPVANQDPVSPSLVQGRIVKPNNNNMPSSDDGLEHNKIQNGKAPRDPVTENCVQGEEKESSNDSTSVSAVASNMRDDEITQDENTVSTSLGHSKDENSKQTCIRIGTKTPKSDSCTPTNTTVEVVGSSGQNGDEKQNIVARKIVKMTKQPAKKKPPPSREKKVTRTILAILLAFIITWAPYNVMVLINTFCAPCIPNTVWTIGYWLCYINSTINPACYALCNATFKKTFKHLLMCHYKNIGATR
compound,measurement,setting,value
CN(C)Cc1ccccc1O,outcome,[1],inactive
same,outcome,[2],inactive
same,outcome,[3],inactive
same,outcome,[4],inactive
C(=C(c1ccccc1)c1ccccc1)c1ccccc1,outcome,[5],inactive
same,outcome,[1],inactive
same,AC50,[2],43.1 µM (active)
same,AC50,[3],5.6 µM (active)
same,AC50,[4],9.47 µM (active)
Nc1ccc(Oc2cccc(Oc3ccc(N)cc3)c2)cc1,outcome,[6],inactive
same,outcome,[7],inactive
same,AC50,[8],12.1 µM (active)
same,AC50,[9],13.3 µM (active)
CCN(Cc1cccc(S(=O)(=O)O)c1)c1ccc(C(=C2C=CC(=[N+](CC)Cc3cccc(S(=O)(=O)O)c3)C=C2)c2ccc(O)cc2S(=O)(=O)[O-])cc1,AC50,[10],13.2 µM (active)
same,outcome,[2],inactive
same,outcome,[3],inactive
same,outcome,[4],inactive
CC(C)OC(=O)c1ccccc1C(=O)OC(C)C,AC50,[11],11.5 µM (active)
same,AC50,[9],9.08 µM (active)
same,outcome,[2],inactive
same,AC50,[3],62.8 µM (active)
CCCCCCCCCCCCCCCC[N+](C)(C)Cc1ccccc1,AC50,[12],16.4 µM (active)
same,AC50,[6],1.57 µM (active)
same,AC50,[13],0.584 µM (active)
same,AC50,[14],2.11 µM (active)
same,AC50,[15],1.44 µM (active)
same,AC50,[16],38.6 µM (active)
same,outcome,[8],inactive
same,AC50,[11],41.3 µM (active)
same,AC50,[9],9.82 µM (active)
same,outcome,[5],inactive
same,outcome,[1],inactive
O=S(=O)(O)c1ccc2ccccc2c1,outcome,[2],inactive
same,outcome,[3],inactive
CCN(CC)c1ccc2c(C)cc(=O)oc2c1,outcome,[17],inactive
same,AC50,[13],10.3 µM (active)
same,AC50,[7],3.01 µM (active)
same,AC50,[11],4.66 µM (active)
same,AC50,[9],3.32 µM (active)
same,outcome,[5],inactive
same,AC50,[10],5 µM (active)
CCCCCCC(C)OC(=O)CCCCC(=O)OC(C)CCCCCC (stereo unspecified),AC50,[11],10.2 µM (active)
same,outcome,[10],inactive
same,outcome,[2],inactive
same,outcome,[3],inactive
same,outcome,[4],inactive
CC(Cc1ccc(O)c(O)c1)C(C)Cc1ccc(O)c(O)c1 (stereo unspecified),AC50,[9],6.77 µM (active)
same,AC50,[5],11.1 µM (active)
same,AC50,[1],0.705 µM (active)
same,AC50,[2],11.9 µM (active)
same,AC50,[3],11.9 µM (active)
same,AC50,[4],2.42 µM (active)
[Co],outcome,[2],inactive
same,outcome,[3],inactive
same,outcome,[4],inactive
CO[Si](OC)(c1ccccc1)c1ccccc1,AC50,[6],45.6 µM (active)
C1COCCN1,AC50,[7],6.07 µM (active)
same,outcome,[2],inactive
same,outcome,[3],inactive
same,outcome,[4],inactive
CC(CCl)OP(=O)(OC(C)CCl)OC(C)CCl (stereo unspecified),outcome,[18],inactive
same,AC50,[11],23.8 µM (active)
same,AC50,[9],4.23 µM (active) and 14.6 µM (active)
same,outcome,[2],inactive
same,outcome,[3],inactive
same,outcome,[4],inactive
